From PubChem BioAssay
Sampled rows, rich in hits. Any-hit rate of the full collection: about 21%.
Shiga inhibitor – A qHTS for Small Molecule Inhibitors of Shiga Toxin; Vero cells, Shiga toxin protein synthesis inhibition reporter; inhibition, % at 38.7 µM; 290,000 compounds, 9.2% hits; in the data active = inhibition mostly above about 28%, no sharp cut-off; inactive = mostly below about 43%
Cycloheximide cs – Cycloheximide Counterscreen for Small Molecule Inhibitors of Shiga Toxin. max response, %. 300,000 compounds, 12% hits. cell reporter, cycloheximide protein synthesis inhibition counterscreen. AID 2314, 2010; in the data active = max response mostly above about 13%, no sharp cut-off; inactive = mostly below about 14%; also: read at 38.3 µM for the half of the compounds with a filed dose
HCMV antiviral – qHTS Assay for inhibitors of the human cytomegalovirus (HCMV). HFF cells, HCMV-luciferase reporter, 72 h; active compounds read low. activity change, negative = inhibition, % at 57.5 µM. 410,000 compounds, 4.5% hits. AID 1259415, 2018; in the data active = activity change below about -60%; inconclusive = no clear call, values can overlap the other calls; inactive = above about -39%
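Human foreskin fibroblasts infected with luciferase-reporter HCMV at MOI 1 PFU/cell, compounds at two doses. Luciferase measured 72 h post infection; normalized to buffer-only basal and Salinomycin (10uM) controls.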
HCV inh – qHTS Assay for Inhibitors of Hepatitis C Virus (HCV). Huh7.5.1 HCVcc-Cre infection, luciferase reporter, 44 h. Potency, µM (doses to about 41.8 µM), most hits filed as inhibitors. 340,000 compounds, 3.4% hits. AID 651820, 2012
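Whole-lifecycle infectious HCVcc-Cre system; cells 1,000/well, compound then virus (~0.5 moi) added 4 h after plating, 44 h culture. Luciferase read 15 sec following 15 min substrate incubation, room temp.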
Pf growth 48h – Primary qHTS for delayed death inhibitors of the malarial parasite plastid, 48 hour incubation; Potency, µM (titrated, usually from 28.7 µM), actives largely listed as inhibitors; P. falciparum luciferase growth in erythrocytes, 48 h; 310,000 compounds, 5.9% hits; AID 504832, 2011
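Firefly luciferase activity from engineered P. falciparum reports growth; inhibitors lower the luminescent signal. Cultures contained 2% hematocrit erythrocytes at 0.1% final parasitemia.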
Pf growth 96h – Primary qHTS for delayed death inhibitors of the malarial parasite plastid, 96 hour incubation; P. falciparum luciferase reporter growth, 96 h; Potency, µM (top dose mostly 28.7 µM), most hits filed as inhibitors; 320,000 compounds, 6.9% hits; AID 504834, 2011
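P. falciparum expressing integrated firefly luciferase, in erythrocytes at 2% hematocrit, 0.05% parasitemia, incubated with compounds 96 h at 37 C, 5% CO2. Growth inhibition read as loss of luminescence; two-generation exposure targets delayed-death apicoplast inhibitors.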
Numbers stand for hits; - = inactive; ? = inconclusive; . = no result shown; [ ] = dose if it differs, or a comment. Unless noted, calls follow the shape of the dose curve; as a rule, active = well fitted inhibition curve with a large enough effect; inconclusive = small, poorly fitted or top-dose-only effect, or another doubt; inactive = no such curve, though single readings can be large or run the other way.

SMILES | Shiga inhibitor | Cycloheximide cs | HCMV antiviral | HCV inh | Pf growth 48h | Pf growth 96h
O=C(Nc1ccc2ccccc2c1)c1cccc([N+](=O)[O-])c1 | 74 | 20 | - | - | - | ?
COc1ccc(C2CC(=O)C3=C(C2)Nc2ccccc2NC3c2coc3ccccc3c2=O)cc1OC (centres undefined) | - | - | - | - | 7.4µM | -
CCCCn1c(N)c(N(CCC(C)C)C(=O)COC(=O)c2ccc3ccccc3c2)c(=O)[nH]c1=O | . | . | - | - | - | -
COc1ccc(CN(C)C(=O)C2CCN(C(=O)Nc3ccccc3)CC2)cc1 | . | . | - | - | ? | ?
COc1ccc(Nc2c(-c3ccc(OC)cc3)nc3cnccn23)cc1 | - | - | - | - | ? | -
CCOc1ccc(NC(=O)c2cc(C3CC3)nc3c2cnn3C(C)C)cc1OC | . | . | - | 10µM | 12µM | 13µM
COc1ccc(C(C)=O)cc1COC(=O)c1ccc(C)c(S(=O)(=O)N2CCOCC2)c1 | . | . | - | ? | 9.3µM | 9.3µM
O=C(c1cc(-c2ccc(F)cc2)nc2ccccc12)N1CCC1 | . | . | - | - | . | .
CC(=O)N1CCc2c(sc3c2c(=O)n(Cc2ccccc2)c(=O)n3CC(=O)NCC2CCCO2)C1 (centres undefined) | - | - | - | - | 0.37µM | -
Cc1cccc(N2CCN(C(=O)Cc3c(C(=O)O)c(C)cn3C)CC2C)c1 (centres undefined) | . | . | - | . | . | .
Cc1cc2c(=O)n(C)c(SCC(=O)NC3CCCC3)nc2s1 | . | . | - | - | ? | -
CCN1CCN(C(c2cc3cccc(C)c3[nH]c2=O)c2nnnn2Cc2ccccc2)CC1 (centres undefined) | - | - | - | - | ? | -
O=C(Nc1ccccn1)c1ccc2c(c1)OCO2 | 44 | 36 | - | - | - | -
O=S(=O)(Nc1ccc(N=Nc2ccccc2)cc1)c1ccccc1 | - | - | - | - | - | -
Cc1ccc(S(=O)(=O)N2CCCC2=O)c(C)c1N(C)S(C)(=O)=O | - | - | - | - | - | 8.3µM
CC(C)C[C@H](NC(=O)[C@H](CC(C)C)NC(=O)[C@H](Cc1ccccc1)NC(=O)[C@@H](N)CO)C(=O)N[C@@H](CCCNC(=N)N)C(=O)N[C@@H](CC(N)=O)C(=O)N1CCC[C@H]1C(=O)N[C@@H](CC(N)=O)C(=O)N[C@@H](CC(=O)O)C(=O)N[C@@H](CCCCN)C(=O)N[C@@H](Cc1ccc(O)cc1)C(=O)N[C@@H](CCC(=O)O)C(=O)N1CCC[C@H]1C(=O)N[C@@H](Cc1ccccc1)C(=O)O | - | - | . | . | . | .
CC(C)c1ccc(S(=O)(=O)N2CCC(N3CCN(Cc4ccccc4)C(=O)C3=O)CC2)cc1 | . | . | - | . | . | .
C/C(=N\Nc1nc2ccccc2[nH]1)c1ccc([N+](=O)[O-])cc1 | - | - | - | 10µM | 0.19µM | 0.066µM
Cc1cccc(N2CCN(S(=O)(=O)c3ccc(F)c(C(=O)Nc4ccc(C(C)C)cc4)c3)CC2)c1C | . | . | - | . | . | .
COc1ccc(CCNS(=O)(=O)c2ccc3c(c2)NC(=O)C(C)S3)cc1OC (centres undefined) | - | - | - | 25µM | - | -
COc1ccc2c(C)nc(Nc3nc(C)c(C)c(=O)[nH]3)nc2c1 | - | 48 | -102 | ? | - | ?
CSc1ccc(/C=N/NC(=O)c2ccc3nc[nH]c3c2)cc1 | . | . | - | . | . | .
Cc1oc2ccc(O)c(CN3CCOCC3)c2c1C(C)O (centres undefined) | - | - | - | - | - | -
O=C(CNC(=O)c1ccccc1F)N/N=C/c1cccs1 | 53.2 | 30.0 | - | - | - | -
O=c1c2ccccc2[nH]c(=S)n1CCc1ccccc1 | 69 | 33 | - | - | - | -
SMILES | Shiga inhibitor | Cycloheximide cs | HCMV antiviral | HCV inh | Pf growth 48h | Pf growth 96h
N#C/C(=C/c1ccc(N2CCOCC2)o1)C(=O)NC1CCCCC1 | - | 18.6 | ? | ? | ? | -
CC(C)c1nc(SCC(=O)Nc2cccc3ccccc23)n[nH]1 | . | . | - | - | . | .
O=C(NCC1CC1(Cl)Cl)Nc1ccc(Cl)c(Cl)c1 (centres undefined) | 94.3 | - | - | ? | ? | ?
CCC(=O)N1CCc2cc(S(=O)(=O)NCCC(=O)NCc3ccc(OC)cc3)ccc21 | . | . | - | . | . | .
COC(=O)c1cc(C(=O)c2ccccc2)n2c(=O)/c(=C\N(C)C)sc12 | - | - | - | ? | - | -
COc1ccccc1C(=O)NCCC(=O)N1CC=C(c2ccccc2)CC1 | . | . | - | - | 12µM | ?
CCn1c(SCC(=O)N2CCC(C)CC2)nc2c(c1=O)SCC2 | - | - | - | - | ? | -
Cn1c(N2CCN(C(c3ccccc3)c3ccccc3)CC2)nc2ccccc21 | - | - | - | ? | ? | 13µM
Cn1nc(C(=O)Nc2sc3c(c2C#N)CCCC3)ccc1=O | - | 27.3 | - | - | - | -
OCC1OC(n2cnc3c(/C=C(\O)c4ccccc4)ncnc32)C(O)C1O (centres undefined) | . | . | - | ? | . | .
CC(C)Cn1nc(NC(=O)C2CCCO2)c2cc3ccccc3nc21 (centres undefined) | - | - | - | - | ? | ?
CC(OC(=O)c1nc(Cl)ccc1Cl)C(=O)Nc1ccccc1F (centres undefined) | . | . | - | ? | - | -
C=CCn1c(SCC(=O)Nc2sccc2C(N)=O)nc2sc(CC)cc2c1=O | - | - | -77.9 | 11.2µM | ? | .
CCN(CC)CCn1c(NC(=O)c2ccc(Cl)cc2)nc2ccccc21 | - | 19 | - | ? | . | 3.7µM
CCCCOc1ccc(C2=NNC(=O)CC2)cc1 | 40 | - | - | - | - | -
O=C(Nc1ccccc1)Nc1ccc2snnc2c1 | 58 | 41 | - | 11µM | ? | 3.3µM
C=CC[C@@H](CC(=O)N(CCO)Cc1ccccc1)C(=O)N[C@H](COC(=O)[C@@H](CC=C)CC(=O)OC(C)(C)C)C(C)(C)C | . | . | - | ? | . | .
CCOC(=O)c1ccc(NC(=O)c2ccc(=O)n(Cc3cccc(C)c3)c2)cc1 | . | . | - | . | . | .
Cc1cc(C)n2nc(CCc3ccccc3)nc2n1 | - | - | - | - | . | -
Clc1ccc(-c2nsc(N3CCOCC3)n2)c(Cl)c1 | 72 | 34 | - | - | - | -
Cc1cccc(NC(=O)c2onc3c2CCCC3)n1 | - | 33.3 | - | - | - | -
CCc1nc2c(OCc3cccc(Cl)c3)cccn2c1N(C)C(=O)c1ccc(C)cc1 | . | . | - | . | . | .
